Measurements from the supplement of paper PMC6555819.

tested on: VDR:RXRa (NR concentration 270 nM, RXRa partner concentration 90 nM); assay: PBM binding z-score (relative to random genomic background probes); higher = stronger binding; sequences stand for … in GC…GCGATTGACAGCGTAGAATGAAGG
Method: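 Protein-binding microarray (Agilent 4x180K custom design, double-stranded 60-nt probes: 5' GC cap, 34-nt variable region, 24-nt constant primer region; full probe sequence given). Purified or IVT nuclear receptor:RXRα heterodimers (3:1 NR:RXRα, mostly 270:90 nM) or homodimers were incubated for 1 h in PBS with 2% milk and no ligand, then detected with Alexa488 antibodies. Fluorescence from o1-orientation probes (~5 replicates averaged) was converted to z-scores against 500 random hg19 background probes. Variable regions are seed direct-repeat (DR0–DR5) sites, all their single-nucleotide variants and half-site ablations.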

Compared with TAGCCTAGGTCCTGGGCCAGTATACCACGCGAAC, CCGAATGGGGCAAGGTTACCATAACGCACAGCCA is higher in PBM binding z-score: -0.679 for the first, 0.34 for the second.

Compared with TGAATGAGGCTAAAGATCAGGGAACGTGGCGTCG, CCTCGGAGGACAACAGGAGGTCGGAGCTGCCAGA is higher in PBM binding z-score: -0.503 for the first, -0.0445 for the second.

Going from TAGCCTAGCTCATGCGGGCCAGTATAGTGTCGGC to AATACAGCGTCACTAGGCCAGAGTAGGTACGAAT, the PBM binding z-score rises from -1.1 to -0.29.

Going from CCGAGTAGGTTATGGGCCATTCAGGCAACGGTGA to TCTCGGAGGACACGCAGGTCAGAGCTTTCCAGAG, the PBM binding z-score rises from -0.116 to 1.58.

Going from CCTAGCAGGCCAATATGGGTCACTCAAGGCTTGA to TGTTGTAGATCAAAGGTTAAGAAAGCCGAAGCCT, the PBM binding z-score rises from 0.862 to 1.44.

Going from ATCCCTAGGTAAGACTCAGTTCAGTGAAGAACGC to CTACCAAGGTGAAGAAGGTCGTTGATTACTATTC, the PBM binding z-score rises from 1.05 to 4.25.

Compared with GCTAGTTGGTCAGTAAAAGGTCAAACACCGGTCG, CATACAGGGTCAGCTAGGCAAGAGTAGGGACGGC is lower in PBM binding z-score: 4.29 for the first, 2.53 for the second.

Compared with CGAACTAGTTCATTGACAGGACAGTGAATAGTAA, TAGCCTAGGTCAGATCGGGCCAGCATACGCTATA is lower in PBM binding z-score: 1.26 for the first, 0.584 for the second.

Going from GCATATAGGTAATACAAGGTGGAAGTCCGATTGT to GATGCTAGGTCAACTGATGGTCAGCTAAAGCTCG, the PBM binding z-score rises from -0.118 to 1.69.

Compared with GTACCAAGGTGAATAGGTCGCTGATGAGTAGGCG, TCTCGGAGGACACGAAGGTCAGAGCCTTCCAGAG is higher in PBM binding z-score: 0.351 for the first, 2.42 for the second.

Compared with TCATATAGGTAAAGGTGAAAGTTGAACGATATGA, AGAACGAGGCCAATGAGTTGATAGCACGGGTGGC is higher in PBM binding z-score: 1.58 for the first, 3.09 for the second.

Going from ATCTCTAGGTAACCAAGTTCACTGAATGCCGAAC to CGTCCAAGGTCAGCAGGTCAGTTAAAGCGACGTG, the PBM binding z-score falls from 5.34 to 4.23.

Compared with TCATATAGGTTAATGCTAGGTGAAAGTCCGATCT, GCTATTAGTTGAAAGAGCAACCGAATGATTCTCG is lower in PBM binding z-score: 1.43 for the first, -0.419 for the second.

Going from TCTTGTAGATCAAAGGTTAAAAAAGCCGAAGCCT to TCTTATAGGTAAATGCTAGGTGAAAGTCCGATCT, the PBM binding z-score falls from 1.64 to 0.709.

First: ACTATTAGTTGTCTTAGGGCAACCGATACGACGC
Second: CCAGACAAGTGAGAAGGTAACTCAGCCTCGATTA
The PBM binding z-score of the first is lower: -0.0128 for the first, 0.143 for the second.

First: CCGACTGGGGCAGAAAGGTCACCATACCATCCGG
Second: GCGACTGGGGCATCAGCAGGTAACCATAACTTAA
The PBM binding z-score of the first is higher: 4.43 for the first, -0.245 for the second.

First: ACTAGCAGGCCAAGCTTGGGTCACTCAAACAAAG
Second: ATCTCTAGGTAACAAGTTCAGCGAAAGAGAGGAC
The PBM binding z-score of the first is lower: 0.122 for the first, 2.45 for the second.

Going from AGAATGAGGCTATACGTAGATCAGGGAAGAAAGT to CCTACTGGGCCATGAGGTCATTGATATCAACGTT, the PBM binding z-score rises from -0.45 to 4.43.

Compared with TGAATGAGGTTGAAGATCAGGGAACGTGGCGTCG, CCGGCTGGGGCAGAAAGGTTACCATACCATCCGG is higher in PBM binding z-score: -0.171 for the first, 0.63 for the second.

Going from TCTTGTAGATCAACAGGAGGTTACGAAAGATCGA to CCGAGTAGGTTATGGGGAATTCAGGCAACGGTGA, the PBM binding z-score falls from 0.945 to 0.0968.
